Assay outcomes from PubChem BioAssay.
Rows were chosen to be rich in hits. Some 12% of all compounds tested hit in one or more screens of this group.
MARV entry inh: qHTS for inhibitors of binding or entry into cells for Marburg Virus; Marburg virus pseudotyped entry inhibition, cell reporter; Potency, µM (doses to about 37.8 µM), actives largely listed as inhibitors; 300,000 compounds, 1.8% hits; calls by dose curve; tested in HEK293 cells
Shiga inhibitor: A qHTS for Small Molecule Inhibitors of Shiga Toxin; Vero cells, Shiga toxin protein synthesis inhibition reporter; inhibition, % at 38.7 µM; 290,000 compounds, 9.2% hits; AID 2315, 2010; in the data active = inhibition mostly above about 28%, no sharp cut-off; inactive = mostly below about 43%
Cycloheximide cs: Cycloheximide Counterscreen for Small Molecule Inhibitors of Shiga Toxin. cell reporter, cycloheximide protein synthesis inhibition counterscreen. max response, %. 300,000 compounds, 12% hits. AID 2314, 2010; in the data active = max response mostly above about 13%, no sharp cut-off; inactive = mostly below about 14%; note: read at 38.3 µM for the half of the compounds with a filed dose
Lassa entry inh: qHTS for Inhibitors of binding or entry into cells for Lassa Virus; Lassa virus pseudotype entry inhibition, cell reporter; Potency, µM (doses to about 37.9 µM), actives largely listed as inhibitors; 300,000 compounds, 1.2% hits; calls by dose curve; tested in HEK293 cells; note: nearly all actives have a fitted effect of over 50% in size
Each line names hits and unclear results; the compound was inactive in the other large screens.

O=C(Nc1ccc(-c2nc3cccnc3s2)cc1)c1ccco1	Shiga inhibitor 74, Cycloheximide cs 34 (no result: MARV entry inh, Lassa entry inh)
O=C(O)CN(c1ccc2c(c1)OCCO2)S(=O)(=O)c1ccccc1	none
O=C(NNC(=O)c1cc(OCC(F)(F)F)ccc1OCC(F)(F)F)c1cccc(C(F)(F)F)c1	Shiga inhibitor 56, Cycloheximide cs 20
Cc1cc(C)n2c(SCCC(C)C)nnc2n1	Cycloheximide cs 19
CC(=O)N(C)c1ccc(N=Cc2c(O)ccc3ccccc23)cc1	Shiga inhibitor 25, Cycloheximide cs 17
CCO[C@H](c1cc(OC)cc([N+](=O)[O-])c1OC)[C@H](C)[C@@H](OC)[C@H](C)C=CCC(=O)OC	none (no result: Shiga inhibitor, Cycloheximide cs, Lassa entry inh)
O=C(Nc1ccc(Cl)cc1)Nc1ccc(N2CCOCC2)cc1	MARV entry inh inconclusive, Shiga inhibitor 30.4, Cycloheximide cs 19.3
Cc1nc(C(=O)NNC(=O)c2ccc(C(F)(F)F)cc2)cs1	MARV entry inh inconclusive
CCOc1ccccc1NC(=O)CSc1nncc2ccccc12	MARV entry inh inconclusive, Lassa entry inh inconclusive
CCCCCC(=O)Nc1ccc(C(=O)COC(=O)CN2C(=O)NC3(CCCC3)C2=O)cc1	none (no result: Shiga inhibitor, Cycloheximide cs)
O=C(/C(=N\Nc1ccccc1)Sc1nnnn1-c1ccccc1)c1ccccc1	none
CCCCS(=O)(=O)/C=C\C1C2C=CC(C2)C1S(=O)(=O)CCCC (centres undefined)	Lassa entry inh inconclusive
COc1cccc(/C=N/Nc2ccc(S(=O)(=O)O)cc2)c1O	none
CNC(=O)ON(C(=O)NC)C1N(C)C(=S)SC1(C)C (centres undefined)	MARV entry inh inconclusive, Cycloheximide cs 13
CCOC(=O)c1cnn(-c2ccccc2)c1-n1cccc1C(=O)C(=O)Nc1ccccc1	MARV entry inh inconclusive, Shiga inhibitor 43, Cycloheximide cs 21
Cc1ccc(N2CCCC2=O)cc1S(=O)(=O)N1CCOCC1	MARV entry inh inconclusive
COC1=C[C@@H](C(=O)N[C@H]2CCCC[C@H]2NC(C)=O)[C@@H](C)[C@H](c2ccccc2)CC1=O	MARV entry inh inconclusive (no result: Shiga inhibitor, Cycloheximide cs)
CCOCCCn1c(C)nc2c(c1=O)c1nc3ccccc3nc1n2CCC1=CCCCC1	MARV entry inh 10µM, Lassa entry inh inconclusive
CCOc1ccc2c(c1)c(=O)c(C(=O)c1ccc3c(c1)OCO3)cn2Cc1cccc(F)c1	MARV entry inh inconclusive (no result: Shiga inhibitor, Cycloheximide cs)
Cc1ccc(Nc2cc(C)c3c(O)cccc3n2)cc1C	Shiga inhibitor 76.4, Cycloheximide cs 46.4 (no result: MARV entry inh, Lassa entry inh)
CCOC(=O)c1cnn(-c2ccc(C(F)(F)F)cn2)c1N	MARV entry inh inconclusive, Shiga inhibitor 77, Cycloheximide cs 40, Lassa entry inh inconclusive
O=C(O)CCC(=O)NNC(=O)CCC(=O)Nc1ccccc1	none
CCOc1ccccc1NC(=S)NCc1cccn1C	none
CC1Cc2cc(S(=O)(=O)NCc3ccccc3)ccc2N1C(=O)C1CC1 (centres undefined)	Cycloheximide cs 26.4 (no result: MARV entry inh, Lassa entry inh)
COc1ccc(S(=O)(=O)N2CCCCCC2)cc1C(=O)N(C)CC(=O)Nc1cc(C)ccc1C	MARV entry inh inconclusive
O=C(OCN1C(=O)c2ccccc2C1=O)c1ccccc1	none
CCc1ccccc1NC1=NCC(=O)N1Cc1ccc2c(c1)OCO2	none
CN(C)c1ncnc2sc(-c3ccccc3)cc12	MARV entry inh inconclusive, Cycloheximide cs 16.2
C/C(=N\N1CCN(Cc2ccccc2)CC1)c1ccco1	Shiga inhibitor 53
O=C(NC(=S)Nc1ccccc1Br)C1CCCCC1	Lassa entry inh inconclusive (no result: Shiga inhibitor, Cycloheximide cs)
Cc1ccc(NC(=O)c2ccc([N+](=O)[O-])o2)c(C)c1	Shiga inhibitor 80, Cycloheximide cs 38 (no result: MARV entry inh, Lassa entry inh)
CC(C)(C)c1ccc(COc2ccsc2C(=O)O)cc1	Shiga inhibitor 35, Cycloheximide cs 21
COc1cccc(NC(=O)COc2ccc(Br)c(C)c2)c1	Cycloheximide cs 11.6 (no result: MARV entry inh, Lassa entry inh)
COc1ccc(OC)c(-c2csc(NC(=O)C3COc4ccccc4O3)n2)c1 (centres undefined)	Lassa entry inh inconclusive
CC(C)(C)CN1CCNC(=O)C1CC(=O)NCCc1cnn(-c2ccccc2)c1 (centres undefined)	Cycloheximide cs 12
CN1CCN(CCOc2ccc(-c3ccccc3)cc2)CC1	Shiga inhibitor 85.8, Cycloheximide cs 46.2 (no result: MARV entry inh, Lassa entry inh)
COc1ccc(CC(=O)N/N=C(\C)CC(=O)NCc2ccco2)cc1OC	none (no result: MARV entry inh, Lassa entry inh)
CC(=O)Nc1ccc(NC(=O)Cn2cnc3c(cnn3C(C)(C)C)c2=O)cc1	none
O=C(Nc1cccc(C(=O)OCc2cc(=O)n3nc(C4CC4)sc3n2)c1)c1ccc(F)cc1	none (no result: MARV entry inh, Shiga inhibitor, Cycloheximide cs)
CC(C)COC(=O)c1cc(=O)[nH]c2ccccc12	MARV entry inh inconclusive
CS(=O)(=O)c1ncc(Cl)c(C(=O)N2CCN(c3cccc(Cl)c3)CC2)n1	MARV entry inh inconclusive, Lassa entry inh inconclusive
Cc1ccc(-n2c(C)cc(/C=c3/sc4nc5ccccc5n4c3=O)c2C)cc1	MARV entry inh 0.28µM, Shiga inhibitor 87, Cycloheximide cs 35, Lassa entry inh inconclusive
Cc1c(NC(=O)c2ccc(C(C)(C)C)cc2)cccc1[N+](=O)[O-]	Cycloheximide cs 27
Cc1cccc(Cn2c(CN3CCCC(C)C3)nc3c2c(=O)n(C)c(=O)n3C)c1 (centres undefined)	none (no result: Shiga inhibitor, Cycloheximide cs)
O=C(NC(=S)N1CCCCC1)c1csc([N+](=O)[O-])c1	none
CC(C)c1nnc(NC(=O)CC(=O)Nc2ccccc2C(=O)O)s1	MARV entry inh inconclusive, Lassa entry inh 6.3µM
COc1ccc(C2CC(c3cccs3)=NN2S(C)(=O)=O)cc1OC (centres undefined)	none
COCCN1CCN(C(=O)c2cc(COc3cc(C)ccc3C)on2)CC1	Shiga inhibitor 81, Cycloheximide cs 39 (no result: MARV entry inh, Lassa entry inh)
C/C(=N\Nc1nc2ccccc2s1)c1ccc2c(c1)OCO2	Shiga inhibitor 70, Cycloheximide cs 54, Lassa entry inh inconclusive
O=C(NCC(=O)N1CCN(c2ccccc2)CC1)c1ccco1	none (no result: MARV entry inh, Lassa entry inh)
CNc1nc(-c2ccc(Cl)cc2)cs1	MARV entry inh inconclusive, Shiga inhibitor 76, Cycloheximide cs 27, Lassa entry inh inconclusive
CCOc1ccc(CCNC(=O)C2CCCN(S(=O)(=O)N(C)c3ccc(F)cc3)C2)cc1 (centres undefined)	none (no result: MARV entry inh, Shiga inhibitor, Cycloheximide cs)
COc1ccc(C2=NNC(c3cc(Cl)cc4c3OCOC4)C2)c(O)c1 (centres undefined)	Cycloheximide cs 17 (no result: MARV entry inh, Lassa entry inh)
C=CCN1C(=O)/C(=C\c2cccc(OC(=O)c3ccco3)c2)SC1=S	none
CCN(C(=O)c1coc(=O)c(Br)c1)c1ccc2c(c1)OCO2	Shiga inhibitor 85.9, Cycloheximide cs 27.2
CCOC(=O)c1ccc(NC(=O)CN2CCN(Cc3ccccc3)CC2)cc1	MARV entry inh inconclusive
CC(C)(C)n1ncc2c(=O)n(CC(=O)N3CCCC3)cnc21	none
